# A selection: hits, their analogues and other compounds. The true share with any hit is near 2.5%.
# NSD2 inh – inhibitors of human histone methyltransferase NSD2 | O96028 | NSD2 peptide methylation, AlphaScreen, 120 min | inhibition, % at 12.5 µM | 310,000 tested, 0.54% active | AID 743445; in the data active means inhibition above about 50%
# MLL AF4-AF9 inh – blocks AF4 peptide binding to human AF9; AlphaScreen, biotin-AF4 peptide binding to FLAG-AF9; 350,000 tested, 0.47% active; AID 651704; inhibition, % at 10 µM;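 active means every replicate reaching a set inhibition limit, whatever the replicate mean, cut at about 25% in these data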;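 further: 0% = plate neutral control median and 100% = total signal loss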
# RAD52 inh – blocks human RAD52 DNA annealing; 360,000 tested, 0.46% active; P43351; AID 651710; recombinant RAD52 DNA annealing, FRET fluorescence; inhibition, % at 18.7 µM;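 active means every replicate showing at least 50% inhibition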
# Ecoli rRNA inh – selective bacterial rRNA inhibition in E. coli; GFP signal change (wild-type ribosome), % (test concentration not listed); 350,000 tested, 1.6% active; E. coli WT GFP vs humanized-ribosome RFP mutants, fluorescence, 24 h; active compounds read low; DMSO median 0, no signal -100;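 active means significant combined selectivity score with lowered wild-type GFP, culture density cut under 30%, mutant RFP and density less affected; inactive means any of these conditions unmet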
# Casp6 inh – caspase-6 (human) enzyme inhibition. 350,000 tested, 0.53% active. P55212. inhibition, % at 12.5 µM. purified caspase-6, Z-VEID-R110 cleavage fluorescence;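 active means mean inhibition across replicates at least about 35%, with every replicate also reaching that limit, limit read from the data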;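 further: 0% = median of neutral control wells and 100% = no fluorescence left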
# Target sequence (P55212 24-179 limits assumed): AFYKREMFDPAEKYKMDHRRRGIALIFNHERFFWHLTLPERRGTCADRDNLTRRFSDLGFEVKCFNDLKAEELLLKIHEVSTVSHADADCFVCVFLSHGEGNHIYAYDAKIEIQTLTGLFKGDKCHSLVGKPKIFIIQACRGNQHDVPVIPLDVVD
# Target sequence (P55212 194-293 limits assumed): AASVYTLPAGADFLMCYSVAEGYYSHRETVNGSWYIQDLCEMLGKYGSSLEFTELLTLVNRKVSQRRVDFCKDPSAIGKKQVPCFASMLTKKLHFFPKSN
# Numbers without * were called inactive; u = inconclusive; x = no result given; ! = not confirmed by another sample.
SMILES,NSD2 inh,MLL AF4-AF9 inh,RAD52 inh,Ecoli rRNA inh,Casp6 inh
CN(C)C(=O)c1cccc(-c2ccccc2[C@@H]2[C@H](C#N)N(C(=O)C3CCC3)[C@H]2CO)c1,x,-2,-12,-1,2
CC(=O)N1[C@@H]2Cn3c(ccc(C4=CCCCC4)c3=O)[C@H]1[C@@H](C(=O)NC1CCC1)[C@@H]2CO,x,-1,-5,1,-2
CC(=O)c1ccc(NC(=O)c2cc(Cl)sc2Cl)cc1,-2,6,-20,-30*,2
CC1CCN(Cc2cc(=O)oc3ccc(C(C)C)cc23)CC1,-7,-8,-11,-23*,2
COc1ccc(-c2cc(-c3ccco3)[nH]c(=O)c2C#N)cc1OC,x,3,-163,21,38*
c1ccc(CN2CCC3CC2c2cc(N4CCCCC4)ccc23)cc1 (centres undefined),x,22,-31,-5,-6
CCOC(=O)Cn1c(=N)n(CCOc2ccc(Br)cc2)c2ccccc21,-1,x,9,-48*,-3
CCOC(=O)[C@]12CCC=C1N(Cc1ccccc1)C(=O)[C@H](CC(=O)NCCC(C)C)C2,x,-1,-15,-24*,-2
Cn1c(=O)[nH]c(=O)c2c1nc(CN1CCOCC1)n2Cc1ccccc1,-3,6,-8,12,51*
C[C@@H]1CCCCO[C@H](CN(C)CC2CC2)[C@H](C)CN([C@@H](C)CO)C(=O)c2cc(NC(=O)Nc3ccccc3)ccc2O1,x,15,57*,2,1
C[C@@H]1CCCCO[C@@H](CN(C)C)[C@@H](C)CN([C@H](C)CO)C(=O)c2cc(NC(=O)NC3CCCCC3)ccc2O1,x,-1,-8,4,-4
N#Cc1c(N)[nH]c(C(=O)c2ccccc2)c1-c1ccc(Cl)cc1,x,-14,-15,-44*,-1
CS(=O)(=O)n1nc(-c2cccnc2)nc1NCc1ccccc1,1,1,-7,5,-2
CCOC(=O)c1[nH]c2ccccc2c1NC(=O)c1ccc(Br)o1,1,6,-5,-19*,-4
Cc1noc(NS(=O)(=O)c2ccc(NC(=O)c3ccc(N(C)C)cc3)cc2)c1C,1,2,9,-3,4
CN(C)CC(=O)Nc1ccc2c(c1)[C@H]1C[C@H](CC(=O)NCc3ccccn3)O[C@H](CO)[C@H]1O2,x,-2,-6,2,2
COc1ccc2c3c([nH]c2c1)[C@H](CO)N(C(C)=O)CC31CN(C(=O)c2ccc3c(c2)OCO3)C1,x,-6,6,2,-1
CCC(=O)N1[C@@H](C#N)[C@H](c2ccccc2-c2ccccc2)[C@@H]1CO,x,-2,71*,2,-3
CC[n+]1c(/C=C2/C=C(C)CC(C)C2)sc2ccccc21 (centres undefined),3,2,-11,3,-4
COCC#Cc1ccc([C@@H]2[C@@H](CO)N3C(=O)CN(C(=O)Nc4cc(F)ccc4F)C[C@H]23)cc1,x,x,x,-2,x
Cc1c(C(=O)N(Cc2ccccc2)C2CCS(=O)(=O)C2)oc2ccccc12 (centres undefined),x,u,-1,1,0
Cc1ccc2ccccc2c1CSc1nc(N)nc2c1ncn2CC(C)C,-1,-6,-6,-30*,-1
COc1ccc(N/N=C(\C#N)C(=O)NCCc2ccc(OC)c(OC)c2)cc1,-1,x,-7,-38*,2
CC(C)c1c(O)ccc2c1CC[C@H]1C(C)(C)CCC[C@]21C,x,5,2,-14*,-6
O=C(NCC1CC1)[C@@H]1[C@@H](CO)[C@@H]2Cn3c(ccc(-c4cccnc4)c3=O)[C@@H]2N1C(=O)NC1CCCC1,x,-2,-8,0,-1
O=C(Cc1ccc(Cl)cc1)Nc1ccc(S(=O)(=O)Nc2cnc3ccccc3n2)cc1,-1,-1,-66,-34*,11
CCN(CC)CCOc1ccc(/C(=C(\Cl)c2ccccc2)c2ccccc2)cc1,x,32*,27,x,-2

# Bioassay records (PubChem BioAssay)
